From PubChem BioAssay AID393 (SGCOxCompounds, 2006)
Calls of active or inactive are those of the source. No rule for the calls is given here.

biological target: Serine/threonine-protein kinase pim-1 (Homo sapiens) (UniProt P11309); test: PIM1 kinase ligand binding by thermal shift, biophysical, human, melting temperature shift (AID 393); conditions: Thermal shift assay, active compounds read high; at 10 µM, protein 2 µM, buffer 10 mM PIPES, pH 6.5, NaCl 150 mM unless noted
Sequence (P11309 whole entry, looked up): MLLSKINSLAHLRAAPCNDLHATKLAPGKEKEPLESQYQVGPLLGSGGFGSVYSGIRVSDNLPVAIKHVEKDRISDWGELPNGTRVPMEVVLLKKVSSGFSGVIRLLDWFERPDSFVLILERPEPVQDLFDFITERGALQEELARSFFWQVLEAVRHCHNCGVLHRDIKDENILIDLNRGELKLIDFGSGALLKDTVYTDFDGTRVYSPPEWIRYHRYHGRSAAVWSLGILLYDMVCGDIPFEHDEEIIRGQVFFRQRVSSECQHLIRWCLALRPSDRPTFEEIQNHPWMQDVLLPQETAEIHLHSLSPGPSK

Tm shift, active:
Fc1cccc(-c2cnc3ccc(NC4CCOCC4)nn23)c1 6.94 Celsius
Clc1ccc(-c2cnn3ccc(NCc4cccnc4)nc23)cc1 5.37 Celsius [at 5 µM, protein 1 µM, buffer 10 mM HEPES]
CC(C)[C@@H](CO)Nc1ccc2ncc(-c3cccc(O)c3)n2n1 3.61 Celsius
CCC(CO)Nc1ccc2ncc(-c3cccc(CO)c3)n2n1 (stereo not drawn) 3.17 Celsius
O=c1[nH]c(O)c2c1c1c3ccccc3nc1n1cncc21 9.3 Celsius [at 10 µM, protein 2 µM, buffer 10 mM Na Citrate, pH 6.5, NaCl 150 mM]
CC(=O)Nc1cccc(-c2cnc3ccc(N[C@H](CO)C(C)C)nn23)c1 4.84 Celsius
O=C(O)c1cccc(-c2cnc3ccc(NCC4CC4)nn23)c1 3.62 Celsius
O=C1c2ccccc2-c2n[nH]c3cccc1c23 4.2 Celsius [at 10 µM, protein 2 µM, buffer 10 mM Na Citrate, pH 6.5, NaCl 150 mM]
CCN(CC)CCNC(=O)c1c(C)[nH]c(/C=C2\C(=O)Nc3ccc(Cl)cc32)c1C 3.2 Celsius [at 10 µM, protein 2 µM, buffer 10 mM Na Citrate, pH 6.5, NaCl 150 mM]
Nc1ccc(-c2cnc3ccc(NC4CCOCC4)nn23)cc1 4.71 Celsius
CCC(CO)Nc1ccc2ncc(-c3ccc(C(=O)O)cc3)n2n1 (stereo not drawn) 5.19 Celsius
O=C1NCc2c1c1c3ccccc3[nH]c1c1[nH]c3ccccc3c21 7.8 Celsius [at 10 µM, protein 2 µM, buffer 10 mM Na Citrate, pH 6.5, NaCl 150 mM]
O=C1NC(=O)c2c1c1c3ccccc3[nH]c1c1[nH]c3cc(Br)ccc3c21 7.64 Celsius
NCCCn1cc(C2=C(c3c[nH]c4ccccc34)C(=O)NC2=O)c2ccccc21 9 Celsius [at 10 µM, protein 2 µM, buffer 10 mM Na Citrate, pH 6.5, NaCl 150 mM]
Oc1[nH]c2ccccc2c1C=Nc1ccc2c(c1)OCCO2 4.66 Celsius
NCCNC(O)(O)c1cccc2c(Cl)cccc12 3.5 Celsius [at 10 µM, protein 2 µM, buffer 10 mM Na Citrate, pH 6.5, NaCl 150 mM]
COCCNc1ccc2ncc(-c3cccc(C(N)=O)c3)n2n1 3.13 Celsius
FC(F)(F)Oc1cccc(-c2cnc3ccc(NC4CCOCC4)nn23)c1 9.75 Celsius
COCCNc1ccc2ncc(-c3cccc(Cl)c3)n2n1 6.33 Celsius
CC(=O)c1cccc(-c2cnc3ccc(NC4CCOCC4)nn23)c1 5.71 Celsius
CC(C)[C@@H](CO)Nc1ccc2ncc(-c3cccc(OC(F)(F)F)c3)n2n1 8.65 Celsius
O=C(c1ccc(Nc2nccc(-c3cc4ccccc4s3)n2)cc1)N1CCC(N2CCCC2)CC1 3.7 Celsius [at 10 µM, protein 2 µM, buffer 10 mM Na Citrate, pH 6.5, NaCl 150 mM]
COc1cccc(-c2cnn3ccc(Nc4cccc(Cl)c4)nc23)c1 6.16 Celsius
